# Measured values taken from the supplement of paper PMC3334620.
# In all, about 33,000 sequences were measured (“E-score (-0.5 to 0.5)”: median about -0.056, highest 2% from about 0.38 on). Only a selection was taken, and the highest values are over-represented in it overall.
# Target: Stb4 (UniProt P50104)
# Assay: PBM E-score (8-mer binding enrichment) (E-score (-0.5 to 0.5)); higher = stronger / more preferred TF binding
# Conditions: protein concentration: 200 nM; construct: GST-DNA-binding domain
# How it was run: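 Yeast transcription factors, full-length or as DNA-binding domains, were expressed with a GST tag using PURExpress in vitro transcription/translation. At about 100-200 nM they were applied to universal all-10-mer Agilent arrays, double-stranded by primer extension on fresh or once-stripped slides. Fluorescent anti-GST detected bound protein, and masliner normalised the scans. E-scores for ungapped eight-base words, pooled with reverse complements, came from the Universal PBM Analysis Suite.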
# Chain of UniProt P50104 (P50104 whole entry): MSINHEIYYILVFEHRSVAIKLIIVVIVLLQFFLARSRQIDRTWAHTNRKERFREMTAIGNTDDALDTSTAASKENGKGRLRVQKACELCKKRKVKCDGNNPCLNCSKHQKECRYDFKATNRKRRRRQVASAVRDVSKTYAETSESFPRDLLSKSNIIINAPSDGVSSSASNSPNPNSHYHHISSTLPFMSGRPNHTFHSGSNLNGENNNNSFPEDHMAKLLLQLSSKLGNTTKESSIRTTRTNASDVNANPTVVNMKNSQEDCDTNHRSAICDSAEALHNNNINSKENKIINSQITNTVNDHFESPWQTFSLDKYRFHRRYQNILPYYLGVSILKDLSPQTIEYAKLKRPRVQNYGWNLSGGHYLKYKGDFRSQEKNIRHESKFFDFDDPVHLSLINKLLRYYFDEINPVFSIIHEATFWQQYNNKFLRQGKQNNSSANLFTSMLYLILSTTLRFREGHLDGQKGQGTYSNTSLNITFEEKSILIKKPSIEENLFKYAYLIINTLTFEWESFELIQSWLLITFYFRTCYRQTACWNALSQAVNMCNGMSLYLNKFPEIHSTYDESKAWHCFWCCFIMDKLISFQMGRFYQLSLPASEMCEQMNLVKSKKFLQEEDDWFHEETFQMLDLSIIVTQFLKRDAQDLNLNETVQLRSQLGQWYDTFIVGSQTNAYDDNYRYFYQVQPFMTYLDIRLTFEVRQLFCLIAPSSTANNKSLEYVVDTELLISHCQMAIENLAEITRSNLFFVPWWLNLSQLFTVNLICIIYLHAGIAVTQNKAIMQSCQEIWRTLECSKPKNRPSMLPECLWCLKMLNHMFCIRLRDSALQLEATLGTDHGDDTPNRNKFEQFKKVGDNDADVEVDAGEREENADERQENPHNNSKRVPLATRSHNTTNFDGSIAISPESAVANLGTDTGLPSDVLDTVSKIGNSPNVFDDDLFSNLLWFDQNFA
row,Sequence,PBM E-score
1,CCTCGGGC,0.288
2,AGCGAAAT,0.0212
3,CTAGCCGA,0.455
4,AGTCCGGA,0.332
5,CTCCCGAC,0.33
6,ACCGAGCC,0.356
7,ACTCGTCT,-0.126
8,GCCCATTA,-0.168
9,ATCTCGGG,0.449
10,TCACGGAA,0.389
11,CACTTCCG,0.397
12,GAGCCGAA,0.423
13,ACGAACTA,-0.194
14,AATCGGCC,0.191
15,CGTGGCAC,-0.178
16,TGATCGAA,-0.125
17,AGTGCACC,0.0754
18,CTGGACGC,-0.278
19,ACGGAAGA,0.349
20,GTGATGGA,-0.00596
21,ACTCGGGG,0.286
22,CAGAACTA,-0.0215
23,CAACCCGA,0.33
24,ATAGCCGA,0.442
25,CCCCGGGA,0.307

row,Sequence,PBM E-score
1,CCCGGAGC,0.32
2,CGTCTTGC,0.125
3,GGTGCCTA,-0.0355
4,AGGGTGTA,-0.093
5,ACGGATCT,0.28
6,CCCGAGTC,0.395
7,AGTTCCTG,-0.14
8,AACTGAAA,-0.121
9,ACCGGGAA,0.335
10,ATCCTGCG,-0.117
11,GCCCGGGA,0.308
12,CCTATGAG,-0.227
13,ATGCGAAT,0.0493
14,GCGAAAGA,-0.166
15,CCCTTTTA,-0.172
16,AGCTCACA,-0.192
17,GACCTTAA,-0.145
18,CGTCCCGC,0.248
19,GTATAGGA,-0.287
20,AAGTTCGC,-0.187
21,CCGGATAA,0.452
22,GTATTATA,0.0782
23,CTGACGCA,-0.298
24,CACTCGGG,0.371
25,CTGCTCGC,-0.0171

row,Sequence,PBM E-score
1,ATACCGAT,0.285
2,CTCCGGAA,0.391
3,CCCGAGAG,0.385
4,GTGTGAAC,0.0138
5,CAACTAGG,-0.0487
6,CAGGATAC,-0.198
7,ATACCCCG,0.205
8,AACGGAAA,0.393
9,CACGGTCA,-0.197
10,CGCCGGAA,0.392
11,CGGATCCC,0.38
12,ATGGGATG,-0.0874
13,CCGGAAAG,0.366
14,GTCGGGAA,0.377
15,ACACCCGA,0.445
16,CCGAGAGA,0.373
17,GCTGCCGA,0.378
18,CCTGGGTC,-0.126
19,CTCGAGTC,-0.0623
20,CCGAAACC,0.395
21,ATTTCCTG,-0.0528
22,CATTCGTC,-0.0104
23,ATACTAAT,-0.00279
24,CGTACCGA,0.334
25,ATCTTGTA,-0.0999

row,Sequence,PBM E-score
1,ATGCCAAG,-0.177
2,CATTCGGG,0.343
3,CAATTTAC,-0.00625
4,TCGGGGCA,0.226
5,TTGATCAA,-0.205
6,AAGAGTGG,-0.179
7,ACTTCGCC,-0.0357
8,CACGCATG,-0.209
9,CACAGCTC,-0.18
10,ACCCGGGA,0.378
11,ATTACACA,-0.13
12,AGTTTCCA,-0.103
13,CTTCGAAA,-0.2
14,ACCCGAGC,0.468
15,CGATTCTC,0.0534
16,AGATACTG,-0.169
17,CTACTTGC,0.104
18,ATCATCCG,0.414
19,AGCCGAGC,0.448
20,TCGGTAAA,0.433
21,CCGACGCC,0.343
22,ATTAGCCA,-0.26
23,CACCCGAC,0.384
24,ATTTATGC,-0.126
25,ACTTCCCA,-0.158

row,Sequence,PBM E-score
1,AAGATCCG,0.41
2,AATACTGG,-0.159
3,CACGAGGC,-0.131
4,GTCCCGAA,0.406
5,AGGAACTG,-0.148
6,ATGATTCG,0.0336
7,ACTTCGAG,-0.0152
8,ATTACCAG,-0.105
9,AATCCCGT,0.303
10,TACTCGCA,-0.0584
11,CGCCTGCC,-0.0366
12,CGGGCGAA,0.158
13,AACCTCGT,-0.062
14,AGCACAGA,-0.121
15,AATTCCGG,0.358
16,CCTCTCCA,-0.309
17,CTACGAAG,-0.247
18,AACAGGAA,-0.219
19,AAAAAGGT,-0.106
20,AATCCGTG,0.172
21,GATCCGAC,0.434
22,TCTCCGAA,0.384
23,ACCATCCC,0.0842
24,GCGGATGA,0.304
25,GCGAGGCC,-0.243

row,Sequence,PBM E-score
1,GGCGAGAC,-0.245
2,ACGAGCCG,0.292
3,CCCCCGGA,0.176
4,AGCTGATA,-0.047
5,CATCGGTA,0.345
6,GTAACGGA,0.281
7,GACCGAAA,0.255
8,AGGTTTAC,-0.0584
9,ACGATTGG,-0.176
10,CAATTTAA,-0.105
11,GAGGAGTA,-0.00803
12,GGACCCTA,-0.144
13,GATCCGGA,0.421
14,CTCCCCGA,0.282
15,CTATCCAC,-0.0315
16,CAGAGTGA,-0.0625
17,ACTCCTTA,-0.0987
18,AACGAATG,-0.142
19,AAGCCAAA,-0.0671
20,AGCCGGAT,0.396
21,ACGAAATC,-0.0845
22,GCATCTCA,-0.222
23,ACCCGAGA,0.472
24,CGGAAGCC,0.41
25,AGTATCGA,-0.072

row,Sequence,PBM E-score
1,GGCGGAAA,0.277
2,CGATCGCC,0.0955
3,CCTGGCAG,-0.289
4,ACCTCGAA,-0.105
5,CGGGAACA,0.374
6,CGCTCCCA,-0.0934
7,GATCCCGA,0.417
8,CCCCGAGC,0.371
9,CCGTGAAA,0.145
10,ACTGATAC,0.0597
11,AGCTTCGA,-0.189
12,AGGAACAG,-0.243
13,ACCTTCCT,-0.342
14,CGGTGCTA,0.103
15,ACTCCCGC,0.234
16,CTCTTAAC,-0.0542
17,ACATCACC,0.0212
18,ATTTCCGC,0.307
19,GCGCGACC,-0.0286
20,CCCGAGGG,0.404
21,GCCCCGGA,0.385
22,CCGAAGAA,0.402
23,CCGAATTA,0.363
24,CTTAGAAC,-0.0637
25,ACATTGCT,-0.233

row,Sequence,PBM E-score
1,CATTCCGC,0.175
2,CGACTTGA,-0.0925
3,CGGGGCCA,0.22
4,ACTGAAAT,-0.18
5,GCCCGAAC,0.262
6,ATAAGCGA,0.0555
7,CCGAGTAA,0.345
8,CATTTGTA,-0.106
9,ACTCCGGA,0.411
10,ACAGCCGA,0.383
11,AGTGCGAC,0.0915
12,GCTCGTGA,-0.108
13,CCTCCGAA,0.352
14,AGGATCCG,0.395
15,GTACCCGA,0.437
16,GTTCCCGA,0.419
17,AGTTACTA,-0.103
18,GCACCCGC,0.285
19,ACGAAAAG,-0.23
20,AATTTCCC,0.142
21,TCAGAGGA,-0.183
22,ACTCGGTA,0.322
23,AGTTCCCA,-0.0388
24,CAGCTCGG,0.392
25,CAGTCGGA,0.316

row,Sequence,PBM E-score
1,GTAGCCTA,-0.382
2,CCCGTCGC,-0.00272
3,CTCTGCCC,-0.215
4,CCCTCGGA,0.464
5,ACGGATCG,0.315
6,AGGCTAAA,-0.163
7,ACGGAAAC,0.375
8,CACCGGAC,0.215
9,CTTCTTGC,-0.0322
10,GTCGGCTA,0.377
11,AATCAATC,0.055
12,ACTTGGTA,-0.265
13,GGGGAAGA,-0.186
14,GTTATCCA,0.0169
15,CCTCGGCC,0.313
16,ATCGGCAG,0.321
17,ACTTCGGC,0.392
18,ACGCAAAT,-0.00753
19,ATGTTCGC,-0.118
20,GGGAAAGA,-0.0458
21,ACCCAGCG,-0.0996
22,GATGCCGA,0.411
23,AATATCCA,0.0783
24,GATTCCGA,0.444
